We go through 9 compounds from article PMC5540273 (PLoS ONE, 2017).

Some test systems named below: MAPKAPK5; MARK1; MARK2; MARK3; MARK4; MAST1; MELK; MERTK; MET; MKK7; MKNK1; MKNK2.
Details in all cases: concentration: 1 μM, replicates: in singlicate; n = 1
The subject of the next assay is T1, MEK1.
T1 construct: gene MAP2K1

A further assay deals with T2, MEK2.
T2 construct: gene MAP2K2

For a further assay, the system named is T3, MEK3.
T3 construct: gene MAP2K3

The next assay concerns T4, MEK4.
T4 construct: gene MAP2K4

The test system of a further assay is T5, MEK5.
T5 construct: gene MAP2K5

For the next assay, the system named is T6, MEK6.
T6 construct: gene MAP2K6

The next assay deals with T7, MINK.
T7 construct: gene MINK1

The next assay relates to T8, MLCK.
T8 construct: gene MYLK3
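Also: KINOMEscan kinase panel screen.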

Take `CC(C)c1nc(-c2ccc(F)c(NS(=O)(=O)c3c(F)cccc3F)c2)c(-c2ccnc(Nc3ccc(N4CCOCC4)nc3)n2)s1` [GSK1804250]: the “%Inh” value in the assay with MAPKAPK5 is recorded as 0%; in the assay with MARK1 it was 0%; with MARK2, 15%; in the assay with MARK3, 0%; in the assay with MARK4, 16%; with MAST1 it was 0%. The “%Inh” value is 17% in the assay on MEK1; 27% with MEK2; 19% with MEK3; 100% in the assay on MEK4; 100% in the assay on MEK5; 22% in the assay on MEK6. For the same compound, the “%Inh” value with MELK was 45%; in the assay on MERTK, 54%; with MET it was 70%; with MINK, 26%; with MKK7, 15%; with MKNK1, 21%. Moreover, the “%Inh” value with MKNK2 came to 11%; with MLCK, 0%.

Consider `O=C(Nc1n[nH]c2nc(-c3ccccc3O)ccc12)C1CC1` [SB-711880], for which the “%Inh” value with MAPKAPK5 worked out at 0%; in the assay with MARK1, 0%; with MARK2, 43%; with MARK3, 0%; in the assay with MARK4, 0%; in the assay on MAST1, 31%. Also, the “%Inh” value in the assay with MEK1 is given as 5%; in the assay on MEK2 it was 25%; in the assay with MEK3, 40%; with MEK4, 34%; in the assay on MEK5, 63%; with MEK6 it was 0%. The “%Inh” value is given as 0% in the assay on MELK; 27% in the assay with MERTK; 0% with MET; 74% in the assay on MINK; 0% in the assay with MKK7; 0% in the assay on MKNK1. Besides, the “%Inh” value in the assay with MKNK2 is recorded as 38%; with MLCK, 57%.

In the case of `O=C(Nc1n[nH]c2cc(-c3cccs3)ccc12)C1CC1` [SB-731284], the “%Inh” value in the assay on MAPKAPK5 was determined as 4%; with MARK1 it was 47%; in the assay on MARK2, 21%; with MARK3, 0%; with MARK4, 35%; in the assay with MAST1, 6%. The “%Inh” value amounted to 47% in the assay with MEK1; 24% in the assay with MEK2; 51% in the assay with MEK3; 46% in the assay with MEK4; 33% in the assay on MEK5; 0% in the assay with MEK6. In addition, the “%Inh” value in the assay on MELK came to 0%; in the assay with MERTK it was 0%; in the assay with MET, 0%; in the assay with MINK, 67%; with MKK7, 0%; in the assay with MKNK1, 31%. Besides, the “%Inh” value is recorded as 28% in the assay with MKNK2 and 71% in the assay with MLCK.

On to `Cn1cc(-c2cnc(N)c3c(-c4ccc5c(c4)CCN5C(=O)Cc4ccccc4)csc23)cn1` [GSK2593074], for which the “%Inh” value was determined as 0% in the assay with MAPKAPK5; 0% in the assay on MARK1; 5% in the assay on MARK2; 0% in the assay on MARK3; 9% in the assay on MARK4; 25% in the assay with MAST1. Besides, the “%Inh” value with MEK1 stood at 36%; in the assay with MEK2, 23%; with MEK3 it was 23%; in the assay on MEK4, 56%; in the assay with MEK5, 99.8%; in the assay on MEK6, 7%. Also, the “%Inh” value with MELK came out at 0%; in the assay with MERTK, 90%; in the assay with MET, 79%; with MINK, 16%; in the assay with MKK7, 0%; in the assay on MKNK1, 0%. The “%Inh” value with MKNK2 and with MLCK was 0% in each case.

For the compound `CS(=O)(=O)c1cccc(CNc2nc(Nc3ccc4c(c3)CCC(=O)N4)ncc2C(F)(F)F)c1`, the “%Inh” value with MAPKAPK5 is listed as 0%; in the assay on MARK1, 35%; with MARK2 it was 16%; in the assay with MARK3, 56%; with MARK4, 46%; with MAST1, 0%. In addition, the “%Inh” value turned out to be 0% in the assay on MEK1; 58% in the assay with MEK2; 61% with MEK3; 56% with MEK4; 48% in the assay on MEK5; 0% in the assay with MEK6. For the same compound, the “%Inh” value in the assay with MELK amounted to 26%; in the assay on MERTK, 56%; in the assay with MET it was 83%; with MINK, 85%; in the assay on MKK7, 0%; in the assay with MKNK1, 0%. Moreover, the “%Inh” value in the assay on MKNK2 is recorded as 58%; with MLCK it was 0%.

For the compound `COc1cccc(NC(=O)NCCNc2ccnc(Nc3ccc(F)cc3)n2)c1` [GSK1379879], the “%Inh” value in the assay on MAPKAPK5 is listed as 0%; in the assay with MARK1, 0%; in the assay on MARK2, 0%; in the assay on MARK3 it was 0%; in the assay with MARK4, 5%; in the assay with MAST1 it was 0%. Also, the “%Inh” value is given as 19% with MEK1; 0% in the assay on MEK2; 10% in the assay on MEK3; 5% in the assay on MEK4; 40% with MEK5; 0% in the assay with MEK6. For the same compound, the “%Inh” value is 0% with MELK; 0% in the assay on MERTK; 0% in the assay on MET; 2% in the assay with MINK; 30% in the assay with MKK7; 12% with MKNK1. The “%Inh” value is reported as 7% with MKNK2 and 0% with MLCK.

On to `COc1cccc(C2=C(Nc3cccc(O)c3)C(=O)NC2=O)c1` [SB-390771], for which the “%Inh” value with MAPKAPK5 stood at 0%; in the assay with MARK1 it was 0%; in the assay on MARK2, 0%; in the assay on MARK3, 1%; in the assay on MARK4 it was 8%; in the assay on MAST1 it was 4%. Besides, the “%Inh” value in the assay with MEK1 was found to be 0%; in the assay with MEK2, 0%; in the assay with MEK3 it was 0%; in the assay with MEK4, 0%; with MEK5, 71%; in the assay on MEK6, 2%. Further, the “%Inh” value is listed as 27% in the assay on MELK; 18% in the assay with MERTK; 21% in the assay on MET; 18% in the assay on MINK; 20% with MKK7; 11% with MKNK1. Besides, the figures for the “%Inh” value in the assay with MKNK2 and in the assay on MLCK were 5% and 0%, respectively.

For `COc1cccc2c(-c3ccncc3)c(-c3ccc(F)cc3)nn12` [GW468513], the “%Inh” value with MAPKAPK5 was determined as 0%; in the assay with MARK1 it was 0%; in the assay with MARK2 it was 0%; in the assay with MARK3, 0%; in the assay on MARK4, 3%; with MAST1 it was 15%. For the same compound, the “%Inh” value in the assay on MEK1 is listed as 0%; in the assay with MEK2, 1%; with MEK3, 0%; with MEK4 it was 19%; in the assay on MEK5 it was 33%; in the assay with MEK6, 0%. For the same compound, the “%Inh” value in the assay with MELK is on record as 0%; with MERTK, 0%; in the assay with MET it was 84%; in the assay on MINK, 78%; with MKK7, 0%; in the assay with MKNK1, 22%. Moreover, the “%Inh” value in the assay with MKNK2 was 0%; with MLCK, 6%.

Consider `COC(=O)Nc1nc2ccc(Oc3ccc(NC(=O)Nc4cc(C(F)(F)F)ccc4F)cc3)cc2[nH]1.Cl` [GW654607], for which the “%Inh” value in the assay on MAPKAPK5, in the assay with MARK1, in the assay with MARK2, with MARK3, in the assay with MARK4 and in the assay on MAST1 was 0% throughout. In addition, the “%Inh” value turned out to be 0% in the assay with MEK1; 0% in the assay with MEK2; 0% in the assay on MEK3; 15% with MEK4; 94.2% with MEK5; 7% with MEK6. In addition, the “%Inh” value is reported as 0% with MELK; 98.5% with MERTK; 88% with MET; 15% in the assay on MINK; 0% in the assay with MKK7; 73% with MKNK1. Also, the “%Inh” value in the assay with MKNK2 is listed as 94.9%; in the assay on MLCK, 0%.
